# Screening results as filed in PubChem.
# NPR2 activator: human GC-B receptor activators, primary screen, HEK293 GC-B cells, cGMP TR-FRET, EC30 CNP | 370,000 compounds, 0.11% hits | 0% at EC30 CNP, 100% saturating CNP | activation, % at 10 µM | Atrial natriuretic peptide receptor 2 (Homo sapiens), P20594;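 active means activation at 10 µM reaching about 35% in either raw or pattern-adjusted values, limit read from the data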
# HSV augment: enhancers of HSV replication in host cells, fold increase, host cell viability. HSV replication augmentation in cells. maximum fold increase. 220,000 compounds, 0.005% hits. AID 1956, 2009; in the data active means maximum fold increase above about 1.5; tested in PC3 cells
# GC-A act: GC-A stimulated cGMP production enhancers – HEK293 GC-A cells, cGMP TR-FRET, EC30 ANP, primary screen. 0% at EC30 ANP, 100% saturating ANP. activation, % at 10 µM. 370,000 compounds, 0.14% hits; in the data active means activation above about 40%
# TAG inh: inhibitors of triacylglycerol accumulation, primary screen, cell-based, uHTS, fluorescence, H9c2; H9c2 cells, Nile Red lipid (TAG) fluorescence; cells loaded with 200 µM oleic acid; inhibition, % at 12.5 µM; 230,000 compounds, 0.66% hits; AID 651582, 2012;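 active means pattern-corrected inhibition of lipid staining of at least 50% with the nuclear-stain viability signal not falling by more than 50%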;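 further: 0% = DMSO wells and 100% = triacsin C control wells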
# Efflux pump inh: inhibitors of Candida efflux pumps in yeast, primary screen, S. cerevisiae, Nile Red, multiplex. inhibition, % at 10 µM. AID 485275, 2010. 330,000 compounds, 0.44% hits. S. cerevisiae Candida pump triplex;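 active means plate passing quality check with inhibition over a set limit, or well fluorescence over plate mean plus 4 SD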;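 further: Nile Red retained in pooled yeast measured as flow cytometry median fluorescence; 0% = buffer negative control and 100% = Enniatin B positive control; higher means more Nile Red kept so more efflux inhibition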
# Bfl-1 A1 inh: caspase 3/7 activation in MEF A1-2A-BIM cells, primary screen, A1 inhibitor project, cell-based, luminescence, HTS. Caspase-Glo 3/7 luminescence, 3 h; percent of clofoctol response, vehicle zero. 330,000 compounds, 0.066% hits. caspase activation, % (test concentration not listed);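 active means over half of replicate activation scores above 10%, or exactly half above 10 with the replicate mean above 10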
# Yeast cmpd fluor: flagged as fluorescent in efflux inhibitor counter-screen; fluorescence ratio to DMSO, % at 10 µM; S. cerevisiae AD/pABC3, compound fluorescence, flow cytometry; 1,700 compounds, 4% hits; shares compounds with Efflux pump inh;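 active means fluorescence ratio to DMSO above its plate's cutoff, the plate mean ratio plus 5 SD, cut at about 210% in these data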;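 further: unstained yeast with no Nile Red so the signal is compound autofluorescence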
# Mdr1 pump inh: inhibitors of Candida albicans Mdr1 efflux, confirmation, flow cytometry, singleplex, Cherry Pick1 set; inhibition, % at 10 µM; shares compounds with Efflux pump inh; AID 588518, 2011; S. cerevisiae AD/CaMDR1, Nile Red efflux; 1,700 compounds, 1% hits; in the data active means inhibition above about 26%;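 further: 0% = DMSO vehicle and 100% = reference inhibitor; higher means more Nile Red retained so more efflux inhibition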
# CaCdr2 efflux inh: inhibitors of Candida albicans Cdr2 efflux pump, confirmation, S. cerevisiae AD/CaCDR2, flow cytometry, cherry pick 1, singleplex; shares compounds with Efflux pump inh; Nile Red retention; Nile Red retention ratio vs DMSO, % at 10 µM; 1,700 compounds, 4% hits; in the data active means Nile Red retention ratio vs DMSO above about 190%;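 further: higher ratio means more blocking of Cdr2 efflux of the dye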
# CaCdr1 efflux inh: inhibitors of Candida albicans Cdr1 efflux pump, confirmation, S. cerevisiae AD/CaCDR1, flow cytometry, cherry pick 1, singleplex | shares compounds with Efflux pump inh | Nile Red efflux | inhibition, % at 10 µM | 1,700 compounds, 1% hits;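 active means inhibition above the screen-wide mean plus twice its standard deviation, cut at about 32% in these data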
# * marks the source's active call; other numbers are inactive results; i = inactive; / = no result shown; + = active, no number. The list is not random: actives were taken first. Their share in the collection is about 1%.
SMILES,NPR2 activator,HSV augment,GC-A act,TAG inh,Efflux pump inh,Bfl-1 A1 inh,Yeast cmpd fluor,Mdr1 pump inh,CaCdr2 efflux inh,CaCdr1 efflux inh
O=C(O)c1ccccc1Nc1cc(Cl)c2nonc2c1[N+](=O)[O-],-7,/,-3,2,0,2,/,/,/,/
O=C(CCN1CCCCCC1)Nc1ccc2c(c1)OCCO2,4,i,5,-25,0.6*,1,101,0,104,0
O=C(c1cccs1)c1no[n+]([O-])c1C(=O)c1cccs1,/,i,/,87,0.9*,-1,107,2,287*,0
COC(=O)[C@H](CC(C)C)N(Cc1cn(Cc2ccc(C)cc2)nn1)S(=O)(=O)c1ccccc1Br,4,/,3,/,/,/,/,/,/,/
O=C1c2cccc3cccc(c23)C(=O)N1c1nccs1,6,i,0,/,0,1,/,/,/,/
O=C(C1CCN(S(=O)(=O)c2ccc3[nH]c(=O)oc3c2)CC1)N1CCCC1,-9,/,-1,/,/,/,/,/,/,/
CCc1ccc(NC(=O)C(NS(=O)(=O)c2ccc3c(c2)CCN3C(C)=O)C(C)C)cc1 (centres undefined),2,/,1,/,1.6*,0,105,0,89,0
Cc1ccc(/C=c2/sc3nnc(-c4ccccc4Cl)n3c2=O)o1,-7,i,3,/,0,0,/,/,/,/
COC(=O)[C@]12C[C@H](CC(=O)N3CCOCC3)C(=O)N(Cc3ccc(Cl)cc3Cl)C1=C[C@H](C1CCCC1)O[C@@H]2C,-21,/,-20,/,/,/,/,/,/,/
Cc1cccc(NC(=O)/C(C#N)=C/c2cn(CC(=O)NCc3ccco3)c3ccccc23)c1C,-2,i,-3,/,11*,0,106,0,116,0
O=C(CO/N=C/c1cccc([N+](=O)[O-])c1)NC1CCCCC1,2,i,-6,/,8.3*,-1,95,0,112,0
COc1ccc(C(C)n2c(C)c3c(C)nnc(C)c3c2C)cc1 (centres undefined),4,i,-1,/,6.7*,0,106,0,103,0
CN(C)c1ccc(/C=C/c2cc[n+](C)cc2)cc1,-28,/,-19,/,130*,0,+,+,488*,+
Cc1sc(NC(=S)NC(=O)c2cccs2)nc1-c1ccc(C(C)C)cc1,-2,i,-1,/,0.9*,1,103,0,94,0
COc1ccc(-n2c(N)c(C(=O)Nc3c(C)n(C)n(-c4ccccc4)c3=O)c3nc4ccccc4nc32)cc1,6,i,5,10,0.8*,2,110,0,108,0
O=C(N/C(=C\c1cccs1)C(=O)N1CCOCC1)c1ccco1,4,i,2,/,0,1,/,/,/,/
O=C(Nc1ccc(S(=O)(=O)Nc2nccs2)cc1)c1cc(-c2ccccc2)nc2ccccc12,-2,i,-8,/,0,1,/,/,/,/
Cc1ccc(/C(C#N)=C\c2ccc(N3CCOCC3)o2)cc1,1,i,3,/,0,1,/,/,/,/
CNC(=O)N(O)C1N(c2ccccc2)C(=S)SC1(C)C (centres undefined),3,i,5,/,8.0*,0,99,0,114,0
CCOc1ccccc1OCC(=O)Nc1nnc(COC)s1,0,i,5,1,0,0,104,0,96,0
O=C1N=c2ccccc2=C1c1sc(NS(=O)(=O)Cc2ccccc2)nc1O,0,i,1,8,0.7*,-3,97,0,94,0
COC(=O)[C@]1(C)N[C@H](c2ccc(-c3cccc(Cl)c3)cc2)[C@@H]2C(=O)N(C)C(=O)[C@@H]21,-9,/,-1,34,0,-2,/,/,/,/
C#CCNC(=O)C[C@H]1C[C@@]2(C(=O)OCC)CCCC3=C2N(CCC3)C1=O,1,/,-1,/,/,/,/,/,/,/
CC(=O)c1cc(-c2csc(C=O)c2)c(=O)n2c1CCC2,-5,/,0,/,/,/,/,/,/,/
COc1ccc(CC(N)c2csc(NC(=O)Nc3ccccc3Cc3ccccc3)n2)cc1 (centres undefined),-1,/,2,21,/,/,/,/,/,/
SMILES,NPR2 activator,HSV augment,GC-A act,TAG inh,Efflux pump inh,Bfl-1 A1 inh,Yeast cmpd fluor,Mdr1 pump inh,CaCdr2 efflux inh,CaCdr1 efflux inh
CC1CC(=O)N(CC(=O)Nc2ccc3c(c2)OCO3)c2ccccc2S1 (centres undefined),-8,i,-11,/,0,0,80,0,89,0
COc1cc2c(cc1NC(=O)CSc1nnc(-c3cccc(Cl)c3)n1Cc1ccco1)oc1ccccc12,5,/,0,/,/,/,/,/,/,/
Oc1ccc2ccccc2c1C=Nn1c(-c2n[nH]c3c2CCC3)n[nH]c1=S,-5,/,2,/,/,/,/,/,/,/
C/C(=N\Nc1ncnc2sc(C)c(C)c12)c1ccccn1,2,/,8,/,30*,-1,80,0,135,5
O=C(c1ccc(S(=O)(=O)Cc2ccccc2F)c([N+](=O)[O-])c1)N1CCCC1,-1,i,4,9,0,0,/,/,/,/
COc1ccc(N2C(=O)CC(NNC(=O)c3ccco3)C2=O)cc1 (centres undefined),2,i,2,-7,2.1*,1,105,0,110,0
COc1ccc(NS(=O)(=O)c2cccc(C(=O)NNC(=O)c3cc(C)oc3C)c2)cc1,2,i,-3,/,0,0,/,/,/,/
CCOC(=O)[C@@H]1CSCCS(=O)(=O)N1Cc1ccccc1,11,/,1,/,/,/,/,/,/,/
Fc1ccc(-c2n[nH]c(=S)n2N=Cc2ccc(OCc3ccccc3)cc2)cc1,-5,/,-2,/,/,/,/,/,/,/
CN1c2ccc(-c3cccc(F)c3)cc2[C@H]2[C@H](CCN2S(=O)(=O)c2cccc(F)c2)[C@H]1CO,-12,/,-3,/,/,/,/,/,/,/
CCOCCCNC(=O)/C(C#N)=C/c1cc(OC)c(O)c([N+](=O)[O-])c1,-8,i,-4,17,0,2,/,/,/,/
Cc1csc(NC(=O)CCNS(=O)(=O)c2ccc3c(c2)c(=O)n(C)c(=O)n3C)n1,3,i,0,/,6.7*,0,98,0,105,0
